From PubChem BioAssay
EPAC2 antag – Validation qHTS for antagonist of cAMP-regulated guanine nucleotide exchange factor 4 (EPAC2) | Rap guanine nucleotide exchange factor 4 (Homo sapiens), Q8WZA2 | EPAC2 Rap1B BODIPY-GDP exchange, fluorescence | Potency, µM (top dose mostly 112 µM), for inactives: at the top dose activity, negative = inhibition, most hits filed as inhibitors | 16,000 compounds, 1.7% hits | AID 1645886, 2021;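 also: 100% = activation by cAMP agonist control; nearly all actives have a fitted effect of over 40% in size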
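Normalized against a 6.5 mM cAMP agonist control, compounds were tested on 100 nM EPAC2 exchanging Rap1B-bound BODIPY-GDP (250 nM) for 50 uM GDP. Fluorescence drop (ex 480, em 540 nm) was tracked at room temperature over 30 min at 5-min intervals.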
EPAC1 agonist – Validation qHTS for agonist of cAMP-regulated guanine nucleotide exchange factor 3 (EPAC1). EPAC1 Rap1b BODIPY-GDP exchange, fluorescence. Potency, µM, without a hit: max response, positive = active, usual class: activators. 16,000 compounds, 1% hits; also: nearly all actives have a fitted effect of over 70% in size
The depositor's hits bear a star; i = inactive; ? = inconclusive; ! = repeats disagree. Most compounds without a hit are left out; they make up all but 3.1% or so of the library. Calls follow the shape of the dose curve; as a rule, active = well fitted curve in the direction sought with a large enough effect; inconclusive = small, poorly fitted or top-dose-only effect, or another doubt; inactive = no such curve, though single readings can be large; an effect the other way counts as inactive or inconclusive. Unless noted, % is scaled to controls: 0 for no effect and ±100 for the full control effect; potency is read from the fitted curve at half-maximal effect.

SMILES	EPAC2 antag	EPAC1 agonist
Cc1ccc2nc(CNC(=O)c3cc(NC(=O)c4ccccc4)cc4ncn(C5CCCC5)c34)cn2c1	-8%	?
C[C@@H]1[C@H](O)[C@@H](C)/C=C/C=C\C=C\C=C\C=C\C=C\C=C\[C@H](O[C@@H]2O[C@H](C)[C@@H](O)[C@H](N)[C@@H]2O)C[C@@H]2O[C@](O)(C[C@@H](O)C[C@@H](O)[C@H](O)CC[C@@H](O)C[C@@H](O)CC(=O)O[C@H]1C)C[C@H](O)[C@H]2C(=O)O (stereo in doubt)	1%	4%
OCCN1CCN(CCCN2c3ccccc3Sc3ccc(C(F)(F)F)cc32)CC1	50µM*!	17%
COc1ccc(-n2c(=O)c(-c3cccs3)nc3cnc(N4CCOCC4)nc32)cc1	-26%	?
CCCCCCCCCC[n+]1ccc(/C=C/c2c[nH]c3ccccc23)c2ccccc21	-9%	-60%
O=c1c2ccccc2oc2ccc(Oc3ccccc3)cc12	?	100µM*
CC(=O)Oc1ccc2c(c1C(C)C)CCC1C(C)(C)CCC[C@@]21C (stereo partly specified)	-28%	100µM*
CN1CCN(CCCN2c3ccccc3Sc3ccc(Cl)cc32)CC1	35µM*!	14%
CN(C)c1ccc(C(=C2C=CC(=[N+](C)C)C=C2)c2c(O)c(S(=O)(=O)[O-])cc3cc(S(=O)(=O)O)ccc23)cc1	56µM*	-36%
O=C(Nc1ccc(Oc2ccc(Cl)cc2)c(Cl)c1)c1cc(I)cc(I)c1O	-18%	100µM*
CNC(C)CCC=C(C)C (stereo unspecified)	5%	-14%
O=C(CCn1cncn1)NCC1Cc2cc(-c3ccsc3)cc(Cl)c2O1 (stereo unspecified)	-24%	?
COCCn1c(=O)c(-c2cccs2)nc2cnc(N3CCOCC3)nc21	15%	112µM*
CO[C@H]1C=CO[C@@]2(C)Oc3c(C)c(O)c4c(O)c(c(/C=N/N5CCN(C6CCCC6)CC5)c(O)c4c3C2=O)NC(=O)/C(C)=C\C=C[C@H](C)[C@H](O)[C@@H](C)[C@@H](O)[C@@H](C)[C@H](OC(C)=O)[C@@H]1C	?	-94%
Clc1ccccc1C(c1ccccc1)(c1ccccc1)n1ccnc1	11µM*!	?
CC(C)[C@@H]1CC[C@@H](C)C[C@H]1OC(=O)c1ccccc1O	4%	-6%
CC(C)CN(C[C@@H](OP(=O)(O)O)[C@H](Cc1ccccc1)NC(=O)O[C@H]1CCOC1)S(=O)(=O)c1ccc(N)cc1	-27%	-15%
Cc1ccc(C)c(S(=O)(=O)NCc2nc(N3CCCC3)c3cc(Cl)ccc3n2)c1	-27%	18%
CC(=O)[C@]1(O)Cc2c(O)c3c(c(O)c2[C@@H](O[C@H]2C[C@H](N)[C@H](O)[C@H](C)O2)C1)C(=O)c1ccccc1C3=O	i	40µM*
CC1=C(CC(=O)O)c2cc(F)ccc2/C1=C\c1ccc(S(C)(=O)=O)cc1	16%	9%
COc1cc(=O)n2c(c1C(=O)NCc1ccco1)CCN(Cc1ccc(F)cc1Cl)CC2	-12%	5%
FC(F)OC(Cl)C(F)(F)F (stereo unspecified)	i	35µM*
COc1cccc(Nc2ncc3nc(-c4cccs4)c(=O)n(CCC#N)c3n2)c1	3%	?
CC(=O)c1ccc(F)c(-c2cc(C)cc3c2OC(CNC(=O)c2csc(C)n2)C3)c1 (stereo unspecified)	-32%	8%
CN(C)Cc1ccccc1-c1nc(N2CCOCC2)c2ccccc2n1	-4%	3%
SMILES	EPAC2 antag	EPAC1 agonist
N[C@H](C(=O)O)[C@@H](O)c1ccc(O)c(O)c1	79µM*	?
CCC(=O)Oc1ccc2c(c1)CC[C@@H]1[C@@H]2CC[C@]2(C)[C@@H](OC(=O)CC)CC[C@@H]12	27%	-19%
Nc1ncnc2c1ncn2[C@@H]1O[C@H](COP(=O)(O)OP(=O)(O)OP(=O)(O)OP(=O)(O)OC[C@@H]2O[C@H](n3cnc4c(N)ncnc43)[C@@H](O)[C@H]2O)[C@@H](O)[C@H]1O	-1%	19%
O=S1(=O)CCO[C@H]2Cc3ccccc3[C@H]2N1Cc1cccc(F)c1	?	-15%
O=C(/C=C/c1ccc(O)cc1)c1ccc(O)cc1O	?	-4%
CN(C)c1ccc(/C=C/c2ccnc3c2ccc2ccccc23)cc1	33%	?
COc1cc(CN2CCC3(CCC(CNC(=O)c4ccccc4)O3)CC2)cc(OC)c1 (stereo unspecified)	5%	-14%
COc1cc(C)c(/C=C/C(C)=C/C=C/C(C)=C/C(=O)O)c(C)c1C	25µM*!	-8%
COC(=O)c1c(C)cc(OC)cc1O	?	-32%
COc1cc(=O)n2c(c1C(=O)NCc1ccco1)CCN(C(=O)c1c(F)ccc(F)c1F)CC2	-14%	-11%
Cc1ccc2c(/C=C/c3ccc(N(C)C)cc3)ccnc2c1C	6%	100µM*
Cc1noc(C)c1CC(=O)NCC1Cc2cc(-c3cccc(OC(F)(F)F)c3)ccc2O1 (stereo unspecified)	?	-13%
COc1cc(OC)c(C(C)=O)c(O)c1C	-9%	-17%
Nc1nc2c(nc(Br)n2[C@@H]2O[C@H]3COP(=O)(O)O[C@H]3[C@@H]2O)c(=O)[nH]1	-30%	21%
CCOC(=O)C1=C(C)NC(C)=C(C(=O)OC)C1c1cccc([N+](=O)[O-])c1 (stereo unspecified)	7.9µM*!	0%
